Hits are enriched below; roughly 2.4% of the tested compounds scored in any of these assays.
TLR4 MyD88 comp: inhibitors of TLR4-MyD88 association in cells, primary screen, cell-based, HeLa CL3-4, BLA complementation, FRET ratio; inhibition, % at 8.4 µM; hit rate 0.18% among 200,000; HeLa CL3-4 TLR4/MyD88 BLA complementation; in the data active = inhibition above about 25%;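 note: 0% = vehicle and 100% = reference inhibitor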
CRFBP-R2 block: antagonists of CRF-BP/CRF-R2 complex, primary screen, cell-based, HEK293, calcium dye fluorescence, uHTS; hit rate 0.59% among 350,000; CRF-induced calcium fluorescence; inhibition, % at 11.8 µM;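 active = inhibition of the ligand-induced calcium signal above about 50% at the single tested concentration, limit read from the data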
NOD2-RIPK2 inh: NOD2-RIPK2 binding disruptors in cells, primary screen, fluorescence, CHO cells, BLA complementation; hit rate 0.38% among 360,000; CCF4 ratio; inhibition, % at 4.98 µM; in the data active = inhibition above about 21%;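 note: 0% = vehicle only and 100% = reference blocker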
TLR9-MyD88 inh: inhibitors of TLR9-MyD88 association in cells, primary screen, cell-based, CHO, BLA complementation, fluorescence. hit rate 0.21% among 340,000. inhibition, % at 4.98 µM. CCF4 FRET ratio. Toll-like receptor 9 (Homo sapiens) + Myeloid differentiation primary response protein …;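 active = inhibition above the mean over all tested compounds plus 3 SD, cut at about 21% in these data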;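 note: 0% = DMSO only wells and 100% = clavulanate BLA inhibitor control wells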
Target sequence (Q99836 whole entry, looked up): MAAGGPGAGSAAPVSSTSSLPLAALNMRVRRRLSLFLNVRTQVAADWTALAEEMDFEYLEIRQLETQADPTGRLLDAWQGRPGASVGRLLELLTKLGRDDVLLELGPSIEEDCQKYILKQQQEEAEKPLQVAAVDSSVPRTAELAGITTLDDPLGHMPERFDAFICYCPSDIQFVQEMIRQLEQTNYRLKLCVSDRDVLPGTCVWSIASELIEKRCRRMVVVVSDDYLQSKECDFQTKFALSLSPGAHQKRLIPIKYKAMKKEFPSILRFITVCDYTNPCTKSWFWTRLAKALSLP
Target sequence (Q9NR96 whole entry, looked up): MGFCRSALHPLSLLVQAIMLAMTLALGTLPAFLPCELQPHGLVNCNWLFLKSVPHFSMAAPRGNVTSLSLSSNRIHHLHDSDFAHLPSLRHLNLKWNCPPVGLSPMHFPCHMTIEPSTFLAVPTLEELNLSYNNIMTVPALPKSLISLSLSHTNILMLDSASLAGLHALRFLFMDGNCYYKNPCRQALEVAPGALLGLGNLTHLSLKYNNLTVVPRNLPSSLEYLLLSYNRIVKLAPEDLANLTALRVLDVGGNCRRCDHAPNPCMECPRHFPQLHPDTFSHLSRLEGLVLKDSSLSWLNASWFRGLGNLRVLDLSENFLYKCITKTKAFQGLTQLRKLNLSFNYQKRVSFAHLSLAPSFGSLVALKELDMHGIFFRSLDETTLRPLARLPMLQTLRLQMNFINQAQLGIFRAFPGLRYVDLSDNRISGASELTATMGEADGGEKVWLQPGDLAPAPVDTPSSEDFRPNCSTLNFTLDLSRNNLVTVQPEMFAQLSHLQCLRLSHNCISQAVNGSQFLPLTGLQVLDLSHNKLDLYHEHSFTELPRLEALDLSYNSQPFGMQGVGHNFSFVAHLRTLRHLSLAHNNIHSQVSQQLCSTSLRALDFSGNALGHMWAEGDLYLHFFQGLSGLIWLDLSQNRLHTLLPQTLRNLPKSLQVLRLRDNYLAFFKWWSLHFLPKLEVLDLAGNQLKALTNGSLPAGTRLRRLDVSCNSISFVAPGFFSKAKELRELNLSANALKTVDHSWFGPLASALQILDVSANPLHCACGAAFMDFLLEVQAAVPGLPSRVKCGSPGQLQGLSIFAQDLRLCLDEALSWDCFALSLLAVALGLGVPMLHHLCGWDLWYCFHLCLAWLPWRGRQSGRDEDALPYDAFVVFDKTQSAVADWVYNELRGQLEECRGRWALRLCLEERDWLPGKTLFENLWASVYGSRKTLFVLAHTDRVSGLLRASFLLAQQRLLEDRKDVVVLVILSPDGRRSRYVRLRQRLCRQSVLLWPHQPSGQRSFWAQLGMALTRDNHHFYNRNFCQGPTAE
m5-HT2A agonist: mouse Htr2a agonists via beta-arrestin recruitment, primary screen, cell-based, luminescence. CHO-K1 mHTR2A beta-arrestin complementation; percent of 30 µM serotonin response. 5-hydroxytryptamine receptor 2A (Mus musculus), P35363. activation, % at 7.6 µM. hit rate 0.66% among 360,000;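 active = activation above a run cutoff, the mean activation of all tested compounds plus 3 SD, cut at about 14% in these data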;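 note: 0% = plate median of compound wells and 100% = 30 µM serotonin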
ABHD5 PLIN5 PPI: ABHD5-PLIN5 interaction inhibitors, primary screen, cell lysate, split luciferase complementation, luminescence; Split G. princeps luciferase complementation, 4 h; inhibition, % at 4 µM; hit rate 0.78% among 360,000; AID 602281, 2012; Perilipin-5 (Homo sapiens) + 1-acylglycerol-3-phosphate O-acyltransferase ABHD5 (Homo …;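 active = inhibition above the mean inhibition across every tested compound plus 3 SD, cut at about 22% in these data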;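 note: 0% = DMSO only wells and the 100% control is not disclosed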
ABHD5 PLIN5 conf: ABHD5-PLIN5 interaction inhibitors, confirmation, biochemical, luminescence; AID 651612, 2012; inhibition, % at 4 µM; hit rate 67% among 2,200; shares compounds with ABHD5 PLIN5 PPI; in the data active = inhibition above about 23%;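 note: 0% = DMSO vehicle wells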
HNF4 split-luc: HNF4 dimerization inhibitors, counter-screen for ABHD5-PLIN5 interaction inhibitor project, biochemical, split-luciferase complementation, luminescence. hit rate 77% among 2,200. shares compounds with ABHD5 PLIN5 PPI. inhibition, % at 4 µM. AID 651674, 2012;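 active = mean inhibition across replicate wells exceeding the computed hit threshold, cut at about 13% in these data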;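 note: light from luciferase halves that rejoin when HNF4 fusion proteins dimerize; 0% = DMSO only wells and the 100% control is not given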
Numbers without * were called inactive; . = no result given.

SMILES | TLR4 MyD88 comp | CRFBP-R2 block | NOD2-RIPK2 inh | TLR9-MyD88 inh | m5-HT2A agonist | ABHD5 PLIN5 PPI | ABHD5 PLIN5 conf | HNF4 split-luc
C[C@]12CC[C@@H](O)CC1=CCC1C2CC[C@@]2(C)C1CC[C@@H]2O (stereo partly drawn) | . | 2.2 | -2.9 | -12.0 | -7.2 | 3.8 | . | .
C[C@]12CC[C@H](O)CC1=CCC1C2CC[C@@]2(C)C1C[C@@H](O)[C@@H]2O (stereo partly drawn) | . | 0.6 | -1.1 | 5.4 | 0.7 | 7.6 | . | .
CCCCCN1C(=O)c2ccccc2[C@@]2(C(=O)OCC)Cc3cc(OC)ccc3[C@@H]12 | . | . | -7.7 | . | -3.7 | 25.1* | 14.2 | 12.3
O=C1NC(=O)N(c2ccccc2)C(=O)/C1=C/c1ccoc1 | -5.0 | -53.2 | -2.5 | -1.9 | 3.1 | 4.2 | . | .
Clc1ccc(CNCCc2ccc3c(c2)OCO3)cc1 | . | 1.5 | -15.0 | 11.9 | 1.6 | 5.1 | . | .
Cc1ccccc1NC(=NCCCN1CC1)Nc1ccccc1C | . | -30.7 | 0.1 | -4.9 | -2.8 | 0.2 | . | .
COc1cccc(C(c2nnnn2Cc2ccccc2)N2CCC3(CC2)C(=O)NCN3c2ccccc2)c1OC (stereo not drawn) | . | . | 0.2 | . | 2.2 | 6.7 | . | .
CCOC(=O)[C@]12Cc3cc(C)ccc3[C@H]1N(C(C)C)C(=O)c1ccccc12 | . | . | 13.7 | . | 2.4 | 26.2* | 25.2* | 21.4*
CC/C(=N\Nc1ccccc1)c1c(O)n(-c2ccccc2)c(=O)[nH]c1=O | . | 5.4 | 6.2 | 0.2 | -2.8 | 25.2* | 16.4 | 19.4*
CCC1(c2ccc(C)cc2)C(=O)NC(=S)NC1=O | . | . | -13.1 | . | 5.9 | 13.2 | . | .
CCOC(=O)C1C(OC(=O)c2ccccc2)CC2CCC1N2C (stereo not drawn) | . | -5.9 | -4.2 | -28.6 | 6.2 | 25.7* | 34.8* | 1.4
Fc1ccc(CNCCc2c[nH]c3ccccc23)cc1 | . | -18.6 | -17.7 | 0.7 | 5.7 | 5.5 | . | .
O=C1NC(=O)N(c2ccc3c(c2)OCO3)C(=O)/C1=C\c1ccsc1 | . | 0.2 | -3.5 | . | 1.4 | 24.9* | 65.7* | 56.2*
C[C@]12CCC3C(CC[C@H]4C[C@@H](O)[C@H](O)C[C@]34C)C1CC[C@@H]2O (stereo partly drawn) | . | -17.2 | -3.6 | -8.1 | -3.5 | 0.8 | . | .
C=CCN1C(=O)NC(=O)/C(=C\c2ccc(-c3ccccc3[N+](=O)[O-])o2)C1=O | 0.5 | -16.6 | -22.3 | 17.4 | 0.1 | 39.7* | 84.5* | 82.0*
Fc1cccc(-c2ccc3c(c2)CNCc2cnnn2-3)c1 | . | . | -6.3 | . | -3.7 | -4.8 | . | .
C=C1C(=O)O[C@@H]2C[C@@H](C)[C@@H]3C=CC(=O)[C@@]3(C)[C@@H](O)[C@H]12 | . | 6.1 | 7.5 | 10.8 | 8.3 | 81.8* | 90.8* | 90.1*
FC(F)(F)c1ccc(-c2ccc3c(c2)CNCc2cnnn2-3)cc1 | . | . | 3.7 | . | -7.2 | 5.8 | . | .
O=c1nc(/C=C/c2ccc(Cl)cc2Cl)cc(C(F)(F)F)[nH]1 | . | 22.5 | -1.3 | -1.1 | -2.7 | 35.8* | 70.2* | 47.8*
COC(=O)C1=C(c2ccc(-c3ccccc3)c(F)c2)C[C@@H]2CC[C@H]1N2C(=O)NCc1cccc2ccccc12 | . | -2.2 | -6.9 | 0.3 | 1.7 | -5.6 | . | .
Brc1ccc2c(c1)C(OC1CN3CCC1CC3)c1ccccc1CS2 (stereo not drawn) | 2.6 | -60.5 | -2.2 | -13.6 | -6.2 | 28.5* | 10.5 | 12.4*
CC1=CC2/C=C(\C)CCC(O)C(O)/C=C/C(=O)C23C(=O)NC(CC(C)C)C3C1C (stereo not drawn) | 0.6 | 12.5 | 8.9 | -7.8 | -6.8 | 65.0* | 90.4* | 102.8*

Screening results from PubChem BioAssay.
